IL1B secr inh: qHTS for Inhibitors of Inflammasome Signaling: IL-1-beta AlphaLISA Primary Screen; THP-1 LPS/ATP IL-1B secretion, AlphaLISA, 16 h; stronger effect = lower value; activity change, % at 57.5 µM; 360,000 tested, 4.7% active; in the data active means activity change below about -50%; inconclusive means mostly about -30% to -49%
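Secreted IL-1B measured by AlphaLISA bead assay after 16 h compound exposure of THP-1 cells; compounds (final up to 57.5 uM) added 1 h before LPS (250 ng/mL) and ATP (1.25 mM) stimulation; lower signal means less secretion.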
DT40 TDP1 no CPT: qHTS for Inhibitors of human tyrosyl-DNA phosphodiesterase 1 (TDP1): qHTS in cells in absence of CPT; AID 686978, 2013; 420,000 tested, 15% active; Potency, µM (titrated, usually from 46.2 µM), for inactives: at the top dose activity change, negative = growth inhibition, usual class: inhibitors; DT40 Tdp1-/- hTDP1 cells, no CPT, ATP luminescence, 48 h; further: potency means the concentration at half of the fitted maximal effect; nearly all actives have a fitted effect of over 55% in size
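Camptothecin absent (DMSO only). Human TDP1-complemented DT40 knockout cells, 400 cells/well, 37 °C for minimum 48 hr; ATP measured via CellTiter-Glo, 30 min dark incubation, luminescence.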
HT1080 IDH1KD tx: qHTS for induction of synthetic lethality in tumor cells producing 2HG: qHTS for the HT-1080-IDH1KD cell line. AID 686971, 2013. HT-1080 IDH1 knockdown viability, ATP luminescence, 48 h. Potency, µM (doses to about 46.1 µM), for inactives: at the top dose activity, negative = toxicity, usual class: cytotoxic. 360,000 tested, 2% active;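 further: potency means the concentration at half of the fitted maximal effect; 0% = DMSO wells and -100% = cell-free medium wells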
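% activity derives from luminescence (CellTiter-Glo), normalised to DMSO and no-cell wells. HT-1080-IDH1KD cells, 750/well, had 48 h compound exposure at 37 °C.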
TDP1 cell CPT: qHTS for Inhibitors of human tyrosyl-DNA phosphodiesterase 1 (TDP1): qHTS in cells in presence of CPT. chicken DT40 Tdp1-/-;hTDP1 cells + 20 nM CPT, ATP luminescence, 48 h. Potency, µM (doses to about 46.2 µM), inactives show top-dose activity change, negative = growth inhibition, actives largely listed as inhibitors. 420,000 tested, 12% active. AID 686979, 2013; further: potency means the concentration at half of the fitted maximal effect; nearly all actives have a fitted effect of over 55% in size
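Chicken DT40 Tdp1-/- cells stably complemented with human TDP1 were seeded at 400 cells/well in medium containing 20 nM camptothecin, exposed to pin-transferred compounds, and grown at 37 °C for at least 48 hr. Viability was read as ATP luminescence.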
HT1080-NT tox: qHTS for induction of synthetic lethality in tumor cells producing 2HG: qHTS for the HT-1080-NT fibrosarcoma cell line; AID 686970, 2013; Potency, µM (titrated, usually from 46.1 µM), inactives show top-dose activity, negative = less viability, hits mostly cytotoxic; HT-1080-NT fibrosarcoma viability, CellTiter-Glo ATP luminescence, 48 h; 360,000 tested, 1.6% active;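 further: NT is the 2HG producing partner of a matched IDH1 knockdown line; potency means the concentration at half of the fitted maximal effect; 0% = DMSO-treated cells and -100% = media-only wells without cells; nearly all actives have a fitted effect of over 55% in size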
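Compounds were tested in concentration-response format on HT-1080-NT cells for 48 hours at 37 degrees C. Cell viability came from CellTiter-Glo luminescence; curves were classified by r2, response magnitude and activity.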
* = called active by the depositor; ? = inconclusive; / = not tested or not shown; [ ] = another dose, or the depositor's remark. Most compounds without a hit are left out; they make up all but 19% or so of the library. Unless noted, the call rests on the fitted dose curve; in most records, active means well fitted curve in the direction sought with a large enough effect; inconclusive means small, poorly fitted or top-dose-only effect, or another doubt; inactive means no such curve, though single readings can be large; an effect the other way counts as inactive or inconclusive. Unless noted, on the % scale 0 is the no-effect control and ±100 the full control effect.

SMILES	IL1B secr inh	DT40 TDP1 no CPT	HT1080 IDH1KD tx	TDP1 cell CPT	HT1080-NT tox
CS(=O)(=O)N(CC(=O)NCc1ccncc1)c1cc(Cl)cc(Cl)c1	-0.9	-9.5%	-1.0%	2.1%	-1.3%
Cc1ccc2nc(N3CCN(C(=O)c4ccco4)CC3)c3nncn3c2c1	-8.8	16.4µM*	12.4%	?	7.6%
CC(C)c1ccc(NC(c2nnc(-c3ccccc3)o2)c2ccc(F)cc2Cl)cc1 (stereo not drawn)	/	18.4µM*	/	?	/
CCNC(=S)N/N=C/c1ccc(OCC(=O)Nc2ccc(C)cc2)cc1	14.2	-30.0%	10µM*	?	5.62µM*
Cc1ccc(S(=O)(=O)N2CCN(c3nc(N(C)c4cc(Cl)ccc4O)nc4ccccc34)CC2)cc1	/	?	9.7%	?	8.2%
O=C(c1ccccc1)C(CCc1ccccn1)CCc1ccccn1	-15.9	16.4µM*	-2.6%	?	-2.2%
Cc1ccccc1NC(=O)CSc1nc2ccc(NC(=O)c3cccs3)cc2s1	/	20.6µM*	/	?	/
CC(=O)OC1CC(n2ccc(NC(=O)c3ccccc3)nc2=O)OC1CO (stereo not drawn)	-6.4	-15.0%	-4.9%	-8.7%	-2.6%
CC(=O)c1cccc(-c2cnc3c(NC=O)cc(-c4ccccc4)cn23)c1	103.0	20.6µM*	-6.5%	?	7.1%
COc1cc(/C=N/Nc2ccc(Cl)c(C(=O)O)c2)ccc1OC(=O)c1ccccc1F	-5.4	18.4%	-3.9%	-1.6%	14.2%
O=C1C(Cl)=C(NCCN2CCOCC2)C(=O)c2ccccc21	-95.8*	16.4µM*	18.4µM*	?	?
CCOC(=O)c1c(N)sc2c1CCC(C)C2 (stereo not drawn)	4.7	-3.8%	15.2%	-26.1%	9.8%
O=c1[nH]c(=O)n([C@H]2CCCO2)cc1F	/	-4.5%	/	1.3%	/
COc1ccc(N2CCN(C(=O)COC(=O)CC(NC(N)=O)c3ccc(Cl)cc3)CC2)cc1 (stereo not drawn)	34.7	?	0.5%	-25.6%	6.6%
CCCCn1c(N)c(N(CC(C)C)C(=O)C2CCN(C(=O)c3ccc(F)cc3)CC2)c(=O)[nH]c1=O	2.8	0.6%	2.0%	-2.8%	12.8%
Clc1ccc2[nH]c3c(NCCN4CCOCC4)ncnc3c2c1	?	?	?	-19.9%	-16.9%
Clc1cccc(N2CCN(c3c4c(nc5nncn35)CCC4)CC2)c1	/	7.31µM*	/	18.4µM*	/
CCOc1ccc(N2CC(NC(=O)c3cc4ccccc4o3)CC2=O)cc1 (stereo not drawn)	/	-25.2%	/	-2.5%	/
COc1ccc(OC)c(/C=C/C(=O)N2CCCc3ccccc32)c1	-76.7*	?	-0.7%	-26.0%	-10.8%
C/C=C/c1ccc2c(c1)O[C@H](CN(C)C(=O)NC1CCCC1)[C@H](C)CN([C@H](C)CO)S2(=O)=O	-25.5	20.6µM*	-3.8%	18.4µM*	-1.6%
CCCCc1ccc(NC(=S)NCc2cccc(OC)c2)cc1	-79.3*	?	-16.3%	?	-10.1%
COc1ccc(C[C@H]2CN3C(=NC[C@@H]3C(C)C)N2CCNC(=O)c2ccc(C)c(Br)c2)cc1	-63.1*	8.2µM*	-26.1%	9.2µM*	?
CC(O)CNc1nc2c(c(=O)n(Cc3ccc(Cl)cc3)c(=O)n2C)n1C (stereo not drawn)	-10.5	?	-13.2%	?	-20.8%
CCOc1ccc(Cl)cc1-c1cc(C(=O)Nc2cc(OC)c(OC)c(OC)c2)[nH]n1	-16.2	16.4µM*	?	20.6µM*	?
COC(=O)[C@@]1(Cc2ccc(F)cc2)[C@H]2c3cc(C(=O)N(C)C)n(Cc4ccccn4)c3C[C@H]2CN1C(=O)c1ccccc1	0.4	?	-3.1%	?	-2.6%
SMILES	IL1B secr inh	DT40 TDP1 no CPT	HT1080 IDH1KD tx	TDP1 cell CPT	HT1080-NT tox
O=C(COC(=O)CNC(=O)c1ccccc1)NCCNC(=O)COC(=O)CNC(=O)c1ccccc1	-3.4	12.6%	7.4%	16.8%	3.0%
CCOC(=O)c1ccc(Nc2cc(C)nc(C)c2C(=O)OCC)cc1	24.6	18.4µM*	-9.8%	?	-3.8%
Cc1noc(C)c1C(=O)Nc1nc2ccccc2s1	8.1	-27.8%	-23.1%	1.2%	-20.3%
Cc1ccc2c(c1)cc(CN(Cc1cccs1)C(=O)c1ccco1)c1nnnn12	-28.7	16.4µM*	-14.0%	?	-17.3%
COc1ccccc1C(=O)Nc1ccc2nc(SCCOc3ccccc3C)sc2c1	/	18.4µM*	/	16.4µM*	/
Cc1cccc(/C=C/C(=O)c2ccc([N+](=O)[O-])o2)c1	-100.4*	0.651µM*	?	0.581µM*	-19.8%
O=C(Nc1cccc(OC(F)(F)F)c1)c1cccc2c(-c3cccnc3)coc12	-27.9	20.6µM*	?	23.1µM*	?
O=C(COc1ccc2oc(-c3ccccc3)cc(=O)c2c1)NCc1ccco1	-3.1	29.1µM*	?	?	-15.9%
O=C(C[C@H]1C[C@H](C(=O)N2CCOCC2)[C@@]2(CCC3CCCC3)c3[nH]c4ccc(Cl)cc4c3CCN2C1=O)NCC12CC3CC(CC(C3)C1)C2	43.3	20.6µM*	0.9%	16.4µM*	0.6%
Fc1ccc(Nc2ncnc3c2nc2n3CCCC2)cc1	/	?	/	-13.6%	/
Cc1c(NC(=O)C(C)(C)Oc2ccc(Cl)cc2)cccc1-c1nc2ncccc2o1	/	23.1µM*	/	16.4µM*	/
CCOC(=O)c1c(NC(=O)COc2ncnc3ccccc23)sc(C(C)=O)c1C	62.2	13µM*	-2.0%	13µM*	-9.1%
CC(C)(C)C(=O)O/N=C(\N)c1ccc([N+](=O)[O-])s1	0.0	6.51µM*	-8.1%	6.51µM*	?
FC(F)(F)c1nnc2c(Sc3ccccc3)nc3ccc(Cl)cc3n12	-69.5*	0.581µM*	-12.4%	0.651µM*	9.2µM*
Cc1ccccc1OCCNC(=S)Nc1ccccc1	-12.8	14.6µM*	-21.4%	29.1µM*	-3.5%
Cc1cccc(CNC(=O)c2oc3c(c2C)-c2nn(Cc4cccc(Cl)c4)cc2CC3)c1	/	29.1µM*	/	?	/
CC1CCCCN1C(=O)CSc1nnc(CSc2ncccn2)n1C (stereo not drawn)	10.7	-17.5%	10.7%	1.2%	10.2%
Cc1ccc2c(c1)cc(CN(Cc1cccnc1)C(=O)c1ccccc1)c1nnnn12	-2.0	0.3%	0.9%	-10.0%	1.9%
Cc1ccc(CNC(=O)Cn2cc(C(=O)c3ccc(Cl)cc3)c(=O)c3ccc(C)nc32)cc1	/	16.4µM*	/	16.4µM*	/
COc1cccc(C2C(C#N)=C(N)Oc3cc(N)ccc32)c1OC (stereo not drawn)	-4.6	4.3%	7.0%	-0.7%	9.8%
